Test results taken from PubChem BioAssay AID1159580 (chemical genetic matrix, 2015).
Several values for one entry are separate records, joined by “and”; a condition that tells them apart may be missing. Equal entries are not always repeated. In all, about 5,500 compounds went through this assay and about 2,000 (36%) were called active. Not shown: some 18% with an inconclusive outcome. Rule as the data show it: active = normalized growth mostly below about 0.91 (no sharp cut-off); inconclusive = no clear call, values can overlap the other calls; inactive = mostly above about 0.92. This is one part of the list.

Experiment: chemical genetic growth profiling, strain panel (AID 1159580);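 also: tested at 20 µM; growth read once vehicle control cultures reached saturation at 30 °C; 1 = growth at the plate median or of vehicle wells; lower values mean less growth of the strain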
Details: S. cerevisiae deletion strains, growth OD

Measured: normalized growth

COc1ccc2c(c1O)-c1c(OC)c(OC)cc3c1[C@H](C2)N(C)CC3
inactive: locus YAL021C, strain ccr4, stronger effect = lower value 0.926 | locus YAL026C, strain drs2, stronger effect = lower value 0.985 | locus YAL030W, strain snc1, stronger effect = lower value 0.989 | locus YBL061C, strain skt5, stronger effect = lower value 0.99 | locus YBR009C, strain hhf1, stronger effect = lower value 1.01 | locus YBR021W, strain FUR4, stronger effect = lower value 1.02 | locus YBR023C, strain chs3, stronger effect = lower value 0.988 | locus YBR171W, strain sec66, stronger effect = lower value 0.976 | locus YBR229C, strain ROT2, stronger effect = lower value 1 | locus YBR231C, strain swc5, stronger effect = lower value 0.991 | locus YBR279W, strain paf1, stronger effect = lower value 0.978 | locus YCL011C, strain gbp2, stronger effect = lower value 0.979 | locus YCL016C, strain dcc1, stronger effect = lower value 0.983 | locus YCL029C, strain bik1, stronger effect = lower value 1.04 | locus YCL061C, strain MRC1, stronger effect = lower value 0.979 | locus YCL069W, strain vba3, stronger effect = lower value 0.981 | locus YCR088W, strain abp1, stronger effect = lower value 0.975 | locus YDL005C, strain med2, stronger effect = lower value 0.982 | locus YDL035C, strain GPR1, stronger effect = lower value 1.06 | locus YDL040C, strain nat1, stronger effect = lower value 0.982 | locus YDL074C, strain BRE1, stronger effect = lower value 1.1 | locus YDL101C, strain DUN1, stronger effect = lower value 1.02 | locus YDL185W, strain tfp1, stronger effect = lower value 1.03 | locus YDL192W, strain arf1, stronger effect = lower value 1.03 | locus YDR001C, strain nth1, stronger effect = lower value 0.982 | locus YDR069C, strain doa4, stronger effect = lower value 0.989 | locus YDR101C, strain arx1, stronger effect = lower value 1.03 | locus YDR137W, strain rgp1, stronger effect = lower value 0.983 | locus YDR150W, strain NUM1, stronger effect = lower value 1.01 | locus YDR159W, strain sac3, stronger effect = lower value 1 | locus YDR162C, strain NBP2, stronger effect = lower value 1.01 | locus YDR195W, strain ref2 0.991 | locus YDR297W, strain sur2, stronger effect = lower value 0.974 | locus YDR318W, strain mcm21, stronger effect = lower value 1.01 | locus YDR334W, strain swr1, stronger effect = lower value 0.951 | locus YDR335W, strain msn5, stronger effect = lower value 0.977 | locus YDR388W, stronger effect = lower value 1.02 | locus YDR392W, strain spt3, stronger effect = lower value 0.931 | locus YDR502C, strain sam2, stronger effect = lower value 1.01 | locus YEL003W, strain gim4, stronger effect = lower value 0.982 | locus YEL037C, strain rad23, stronger effect = lower value 0.988 | locus YEL061C, strain CIN8 (second series), stronger effect = lower value 0.987 | locus YEL061C, strain CIN8, stronger effect = lower value 1.02 | locus YER015W, strain faa2, stronger effect = lower value 0.991 | locus YER016W, strain bim1, stronger effect = lower value 0.985 | locus YER110C, stronger effect = lower value 1.01 | locus YER111C, strain swi4, stronger effect = lower value 0.995 | locus YER155C, strain BEM2 (second series), stronger effect = lower value 1.01 | locus YER155C, strain BEM2, stronger effect = lower value 1 | locus YER167W, strain BCK2, stronger effect = lower value 1.02 | locus YFR010W, strain ubp6, stronger effect = lower value 0.987 | locus YGL078C, strain dbp3, stronger effect = lower value 1.02 | locus YGL086W, strain mad1, stronger effect = lower value 1.04 | locus YGL167C, strain pmr1, stronger effect = lower value 0.999 | locus YGL173C, strain kem1, stronger effect = lower value 0.975 | locus YGL227W, strain vid30, stronger effect = lower value 0.989 | locus YGL240W, strain doc1, stronger effect = lower value 0.996 | locus YGL248W, strain PDE1, stronger effect = lower value 1.01 | locus YGL253W, strain hxk2, stronger effect = lower value 1.01 | locus YGR135W, strain pre9, stronger effect = lower value 1 | locus YGR252W, strain gcn5, stronger effect = lower value 0.991 | locus YHR013C, strain ard1, stronger effect = lower value 0.95 | locus YHR027C, strain rpn1, stronger effect = lower value 0.988 | locus YHR030C, strain SLT2, stronger effect = lower value 1.02 and 0.976 | locus YHR079C, strain IRE1 (second series), stronger effect = lower value 1.01 | locus YHR079C, strain IRE1, stronger effect = lower value 0.993 | locus YHR094C, strain hxt1, stronger effect = lower value 1.01 | locus YHR129C, strain ARP1, stronger effect = lower value 1.03 | locus YHR142W, strain chs7, stronger effect = lower value 0.915 | locus YHR200W, strain rpn10, stronger effect = lower value 1.04 | locus YIL066C, strain RNR3, stronger effect = lower value 1.04 | locus YIL073C, strain SPO22, stronger effect = lower value 1.1 | locus YIL125W, strain kgd1, stronger effect = lower value 1.01 | locus YIR030C, strain dcg1, stronger effect = lower value 1.01 | locus YJL092W, strain hpr5, stronger effect = lower value 0.97 | locus YJL095W, strain BCK1 (second series), stronger effect = lower value 0.995 | locus YJL095W, strain BCK1, stronger effect = lower value 1.03 and 1.01 | locus YJL115W, strain asf1, stronger effect = lower value 0.957 | locus YJL129C, strain trk1, stronger effect = lower value 0.959 | locus YJL134W, strain LCB3, stronger effect = lower value 1.01 | locus YJL154C, strain vps35, stronger effect = lower value 0.982 | locus YJL164C, strain tpk1, stronger effect = lower value 0.972 | locus YJL166W, strain qcr8, stronger effect = lower value 0.987 | locus YJL168C, strain set2, stronger effect = lower value 1.03 | locus YJL187C, strain SWE1 (second series), stronger effect = lower value 1.03 | locus YJL187C, strain SWE1, stronger effect = lower value 0.994 | locus YJR043C, strain POL32, stronger effect = lower value 1.03 | locus YJR066W, strain TOR1, stronger effect = lower value 0.947 | locus YKL009W, strain mrt4, stronger effect = lower value 1.12 | locus YKL068W, stronger effect = lower value 1 | locus YKL085W, strain MDH1 (second series), stronger effect = lower value 1.01 | locus YKL085W, strain MDH1, stronger effect = lower value 1.01 | locus YKL160W, strain elf1, stronger effect = lower value 0.965 | locus YKR001C, strain vps1, stronger effect = lower value 1.03 | locus YKR026C, strain gcn3, stronger effect = lower value 0.981 | locus YKR091W, strain srl3, stronger effect = lower value 0.975 | locus YLL001W, strain dnm1, stronger effect = lower value 0.986 | locus YLL026W, stronger effect = lower value 0.989 | locus YLL041C, strain sdh2, stronger effect = lower value 0.975 | locus YLR027C, strain aat2, stronger effect = lower value 0.987 | locus YLR039C, strain RIC1, stronger effect = lower value 1.09 | locus YLR058C, strain SHM2, stronger effect = lower value 1.01 | locus YLR102C, strain apc9, stronger effect = lower value 1.02 | locus YLR113W, strain HOG1, stronger effect = lower value 1 | locus YLR221C, strain rsa3, stronger effect = lower value 0.981 | locus YLR258W, strain gsy2, stronger effect = lower value 0.999 | locus YLR262C, strain YPT6 (second series), stronger effect = lower value 0.972 | locus YLR262C, strain YPT6, stronger effect = lower value 1.1 | locus YLR268W, strain sec22, stronger effect = lower value 1.05 | locus YLR320W, strain mms22, stronger effect = lower value 1.01 | locus YLR330W, strain CHS5, stronger effect = lower value 1.02 | locus YLR342W, strain FKS1 (second series), stronger effect = lower value 1.06 | locus YLR342W, strain FKS1, stronger effect = lower value 0.986 | locus YLR357W, strain rsc2, stronger effect = lower value 1 | locus YLR370C, strain arc18, stronger effect = lower value 0.979 | locus YLR371W, strain rom2, stronger effect = lower value 1.03 | locus YLR384C, strain iki3, stronger effect = lower value 0.996 | locus YLR418C, strain cdc73, stronger effect = lower value 1.02 | locus YML016C, strain PPZ1, stronger effect = lower value 1.01 | locus YML032C, strain rad52, stronger effect = lower value 1.02 | locus YML120C, strain ndi1, stronger effect = lower value 0.966 | locus YML124C, strain tub3, stronger effect = lower value 1 | locus YMR058W, strain fet3, stronger effect = lower value 0.968 | locus YMR078C, strain ctf18, stronger effect = lower value 1.02 | locus YMR125W, strain sto1, stronger effect = lower value 0.99 | locus YMR129W, stronger effect = lower value 1.01 | locus YMR205C, strain PFK2, stronger effect = lower value 1.01 | locus YMR223W, strain ubp8, stronger effect = lower value 0.994 | locus YMR231W, strain pep5, stronger effect = lower value 0.987 | locus YMR307W, strain GAS1, stronger effect = lower value 1.11 | locus YNL067W, strain RPL9B, stronger effect = lower value 1.01 | locus YNL071W, strain lat1, stronger effect = lower value 0.983 | locus YNL183C, strain NPR1, stronger effect = lower value 0.954 | locus YNL209W, strain ssb2, stronger effect = lower value 0.983 | locus YNL233W, strain BNI4, stronger effect = lower value 1.01 | locus YNL248C, strain rpa49, stronger effect = lower value 0.912 | locus YNL250W, strain rad50, stronger effect = lower value 1.01 | locus YNL271C, strain bni1, stronger effect = lower value 1.03 | locus YNL298W, strain CLA4, stronger effect = lower value 1.01 | locus YNL307C, strain MCK1, stronger effect = lower value 1.02 | locus YNL322C, strain KRE1 (second series), stronger effect = lower value 0.974 | locus YNL322C, strain KRE1, stronger effect = lower value 1.02 | locus YNR049C, strain mso1, stronger effect = lower value 0.987 | locus YNR052C, strain pop2, stronger effect = lower value 1.02 | locus YOL006C, strain TOP1, stronger effect = lower value 1.21 | locus YOL012C, strain htz1 1.07 | locus YOL147C, strain pex11, stronger effect = lower value 1.01 | locus YOR001W, strain rrp6, stronger effect = lower value 0.955 | locus YOR061W, strain CKA2, stronger effect = lower value 1.02 | locus YOR069W, strain VPS5, stronger effect = lower value 1.01 | locus YOR070C, strain gyp1, stronger effect = lower value 0.989 | locus YOR080W, strain dia2, stronger effect = lower value 0.999 | locus YOR083W, strain WHI5, stronger effect = lower value 0.943 | locus YOR106W, strain vam3, stronger effect = lower value 0.945 | locus YOR136W, strain idh2, stronger effect = lower value 1.02 | locus YOR144C, strain elg1, stronger effect = lower value 1.01 | locus YOR184W, strain ser1, stronger effect = lower value 1.06 | locus YOR231W, strain MKK1, stronger effect = lower value 1 | locus YOR265W, strain rbl2, stronger effect = lower value 0.984 | locus YOR270C, strain vph1, stronger effect = lower value 0.964 | locus YOR290C, strain snf2, stronger effect = lower value 0.99 | locus YOR316C, strain cot1, stronger effect = lower value 1.04 | locus YPL051W, strain arl3, stronger effect = lower value 0.973 | locus YPL078C, strain atp4, stronger effect = lower value 0.926 | locus YPL106C, strain sse1, stronger effect = lower value 0.972 | locus YPL240C, strain hsp82, stronger effect = lower value 0.976 | locus YPL241C, strain CIN2, stronger effect = lower value 1.01 | locus YPL256C, strain CLN2, stronger effect = lower value 0.973 | locus YPR119W, strain clb2, stronger effect = lower value 1 | locus YPR141C, strain kar3, stronger effect = lower value 1 | locus YPR163C, strain tif3, stronger effect = lower value 1.02 | locus YPR167C, strain met16, stronger effect = lower value 1.04 | strain wtn01, stronger effect = lower value 1.07
